# According to PubChem BioAssay (Tox21):
# Results filed as inconclusive are left out. Values without a mark were called inactive. Calls come from the whole dose curve; as a rule, active = well fitted activation curve with a large enough effect in the repeat runs; inconclusive = weak or mixed curves; inactive = flat fitted curve, though single readings scatter.
# Assay: A CellTox Green Cytotoxicity Assay to monitor cytotoxicity in HepG2 cells - 32 hour (AID 1224883); note: nearly all actives have a fitted effect of over 50% in size
# Details: CellTox Green fluorescence; series mostly up to 76.8 µM; cytotoxicity increase: at the top concentration
# From the text: National Center for Advancing Translational Sciences [NCATS]
# NIH Chemical Genomics Center [NCGC]
# U.S. Environmental Protection Agency [EPA]
# National Institutes of Environmental Health Sciences [NIEHS]
# National Toxicology Program [NTP]
# Cell-based models are critical for drug discovery. Determining the natural cytotoxic effects resulting from test compounds is an essential research activity. A CellTox Green Cytotoxicity Assay to monitor cytotoxicity in real time of continues cell culture during 40 hours of the compound treatment was used to screen Tox21 10K library compounds in HepG2 cells. CellTox Green Cytotoxicity Assay is a nonlytic, homogeneous, biofluorescent method to measure cytotoxicity in cell culture after experimental manipulation. The assay system uses a proprietary asymmetric cyanine dye that is excluded from viable cells but preferentially stains the dead cell's DNA. […] Viable cells produce no appreciable increases in fluorescence. Therefore, the fluorescence signal produced by the binding interaction with dead cell DNA is proportional to cytotoxicity.
# The mixture of HepG2 cell suspension and reagents were dispensed at 600cells/6 ul/well in 1536-well tissue culture treated black solid bottom plates using a Multidrop dispenser. After the assay plates were incubated at a 37 C/5% CO2 incubator for 5 hours, 23 nL of compounds dissolved in DMSO, positive and negative controls was transferred to the assay plate by a pintool work station. The plates were incubated at 37 C for 40 hours. The fluorescence intensity were measured at 0h, 8h, 16h, 24h, 32h and 40h time points using ViewLux plate reader during compound treatment.
# % is set by controls: 0 for no effect and ±100 for the full control effect.
row,Compound,cytotoxicity increase
1,Nc1ccc(S(=O)(=O)Nc2ccccn2)cc1,-2.74% [at 35.3 µM]
2,Nc1ccnc(=O)[nH]1,-6.7%
3,CCCCCCCCCCCCC,-3.17%
4,Cc1nc([N+](=O)[O-])cn1-c1ccc([N+](=O)[O-])cc1,4.57% [at 35.3 µM]
5,Cc1ccc2c(c1)c1c3n2CCNC3CCC1 (stereo not given),24% [at 35.3 µM]
6,CC(C)=CC(C)(C)C,9.26%
7,c1ccc(CNc2ncnc3nc[nH]c23)cc1,-8.5%
8,CCCCCCCCCCCCCCCCI,-12.6% [at 15.8 µM]
9,CCOC(=O)OCC/C(SC(=O)OCC)=C(\C)N(C=O)Cc1cnc(C)nc1N,-22.3% [at 35.3 µM]
10,CCCCCCCCCCCCCCCCCCN(C)C,-7.64% [at 35.3 µM]
11,Cc1cccc(C(=O)O)c1[N+](=O)[O-],-0.658%
12,NCCc1ccn[nH]1,-8.24% [at 35.3 µM]
13,COc1ccc(OC)c(NC(=O)CC(C)=O)c1,-10.8%
14,O=c1[nH]c(=O)c2[nH]c(=O)[nH]c2[nH]1,-0.415% [at 6.97 µM]
15,OC[C@@H](O)[C@H](O)[C@@H](O)[C@@H](O)CO,21.9%
16,CN(C)CCOCCN(C)CCO,-0.507%
17,O=C1NC2NC(=O)NC2N1 (stereo not given),-11.3%
18,CC(C)CCCC(C)CC=O (stereo not given),21.8%
19,CCCCOC(=O)C(C)OC(=O)CCC (stereo not given),1.12%
20,CN[C@@H]1[C@@H](O)[C@@H](O[C@@H]2[C@H](O)[C@H](O[C@H]3OC(CN)=CC[C@H]3N)[C@@H](N)C[C@H]2N)OCC1(C)O (stereo not given in full),-10% [at 35.3 µM]

row,Compound,cytotoxicity increase
1,CC(C)(C)NCCO,7.63%
2,CC(=O)OC(C)c1ccccc1 (stereo not given),-11.4%
3,CC(C)COC(=O)COc1ccc(Cl)cc1Cl,13.5%
4,CCC(=O)c1ccc(O)cc1,-9.05% [at 35.3 µM]
5,CCCOC(=O)CCCCC(=O)OCCC,-0.625%
6,NS(=O)(=O)c1ccc(Cl)c(S(N)(=O)=O)c1,-10.6% [at 35.3 µM]
7,C=CCOCC(O)CCl (stereo not given),-4.68%
8,O=C1c2ccccc2-c2ccccc21,2.56%
9,COC(/C=C(\C)CCC=C(C)C)OC,-13.7%
10,C1=C\CC/C=C\CC/1,6.55%
11,Nc1c(NC/C=C\COc2cc(CN3CCCCC3)ccn2)c(=O)c1=O,-13.1% [at 15.8 µM]
12,O=S(=O)(O)SSS(=O)(=O)O,-6.32%
13,O=C(O)c1ccccc1C(=O)Nc1ccc(S(=O)(=O)Nc2nccs2)cc1,-2.45% [at 35.3 µM]
14,O=C(O)/C=C/c1ccccc1,-0.352%
15,OCCCCCCCl,10%
16,Cc1nc2n(c(=O)c1CCN1CCC(C(=O)c3ccc(F)cc3)CC1)CCS2,-23.7% [at 35.3 µM]
17,CCOC(=O)CC(CC(=O)OCC)(OC(C)=O)C(=O)OCC,1.66%
18,C=CC(C)(O)CC/C=C(\C)CC (stereo not given),-1.51%
19,C=CCOc1c(Br)cc(C(C)(C)c2cc(Br)c(OCC=C)c(Br)c2)cc1Br,-10.3% [at 35.3 µM]
20,Cc1ccc(C(=O)C(=O)O)cc1C,-12.2% [at 35.3 µM]
